# From PubChem BioAssay
# For some of these results: Measured potencies and affinities stand elsewhere. Activity calls are given as the source filed them.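 Rule for the calls, unless noted: active = calcium signal ratio cut to more than 3 SD under the fully stimulated control mean yet still positive, in both repeats and the primary screen; inactive = the rest.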
# Key:
# [1] = system: TRPC4 beta (transient receptor potential cation channel C4), mouse; assay: activators of mouse TRPC4 channel, confirmation, cell-based, Fluo4 calcium, HEK293 TRPC4beta/mu-opioid, duplicates, 10 µM (AID 2426;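 active = fluorescence ratio normalized to control raised more than 50% in primary screen plus both repeat runs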); details: Fluo4 calcium fluorescence, at 10 µM; hits give high values
# [2] = system: transient receptor potential cation channel C4 beta (TRPC4), mouse; assay: activators of mouse TRPC4 channel, confirmation, cell-based, second round, Fluo4, HEK293 TRPC4beta/mu-opioid, 1 µM (AID 2461;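 active = primary screen active and over 50% activation in each of two duplicate runs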); details: Fluo4 calcium fluorescence, at 1 µM; hits give high values
# [3] = system: TRPC4 (transient receptor potential cation channel C4 beta), mouse; assay: positive allosteric modulators of mouse TRPC4, confirmation, cell-based, second round, Fluo-4, HEK293 TRPC4beta/mu-opioid, 1 µM (AID 2554;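 active = primary screen hit whose fluorescence ratio, in both repeats, exceeds the weak agonist control mean by 3 SD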); details: DAMGO EC20, Fluo-4 calcium flux, at 1 µM; hits give high values
# [4] = system: TRPC4 beta (transient receptor potential cation channel C4), mouse; assay: positive allosteric modulators of mouse TRPC4, confirmation, cell-based, Fluo-4, HEK293 TRPC4beta/mu-opioid (AID 2555;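 active = primary screen hit whose calcium fluorescence ratio, in both repeats, exceeds the weak agonist control mean by 3 SD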); details: DAMGO EC20, Fluo-4 calcium flux, at 10 µM; hits give high values
# [5] = molecular target: Short transient receptor potential channel 4 (Mus musculus) (UniProt Q9QUQ5); assay: inhibitors of mouse TRPC4 channel, confirmation, cell-based, Fluo4, HEK293 TRPC4beta/mu-opioid (AID 2636;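 active = calcium signal cut by more than 3 SD below the full-agonist control yet still positive, in both repeats and the earlier primary screen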); details: DAMGO, Fluo4 calcium flux, at 10 µM; hits give high values
# [6] = molecular target: Short transient receptor potential channel 4 (Mus musculus) (UniProt Q9QUQ5); assay: inhibitors of mouse TRPC4 channel, confirmation, cell-based, second round, Fluo4, HEK293 TRPC4beta/mu-opioid, 1 µM (AID 2637); details: Fluo4 calcium flux, DAMGO, at 1 µM; hits give high values
# [7] = molecular target: Short transient receptor potential channel 4 (Mus musculus) (UniProt Q9QUQ5); assay: mouse TRPC4 channel activators, dose response, cell-based, HEK293 TRPC4/mu-opioid, Fluo-4 calcium (AID 434937;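 active = primary screen activator hit with a dose response curve and TRPC4 channel activation at any tested dose; inactive = no activation, no dose response, or not a primary hit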)
# [8] = molecular target: Short transient receptor potential channel 4 (Mus musculus) (UniProt Q9QUQ5); assay: TRPC4 positive allosteric modulators, dose response, cell-based, HEK293 TRPC4/mu-opioid, Fluo-4 calcium, EC20 DAMGO (AID 434941;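 active = earlier screen potentiator hit that boosts the TRPC4 ion channel at some dose, with a dose response; inactive = no potentiation, no dose response, or not a prior hit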;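 note: calcium entry triggered by an EC20 dose of DAMGO at the co-expressed mu-opioid receptor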)
# [9] = molecular target: Short transient receptor potential channel 4 (Mus musculus) (UniProt Q9QUQ5); assay: mouse TRPC4 channel inhibitors, dose response, cell-based, HEK293 TRPC4/mu-opioid, Fluo-4 calcium (AID 434942;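 active = primary screen inhibitor hit that blocks the TRPC4 channel at some tested dose, yielding a dose curve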)
# [10] = molecular target: Short transient receptor potential channel 6 (Mus musculus) (UniProt Q61143); assay: inhibition of mouse TRPC6 channel, confirmation, selectivity assay for TRPC4 inhibitor project, cell-based, HEK293, membrane potential dye, duplicate (AID 434948;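 active = active in primary screen and both duplicates, each dropping signal beyond three positive-control SD with fluorescence still positive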); details: HEK293 TRPC6, membrane potential dye fluorescence, at 10 µM, stimulated with maximal-effect acetylcholine; hits give high values
# [11] = molecular target: Short transient receptor potential channel 6 (Mus musculus) (UniProt Q61143); assay: activation of mouse TRPC6 channel, confirmation, selectivity assay for TRPC4 activator project, cell-based, HEK293, membrane potential dye, duplicate (AID 434950;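 active = membrane potential signal rise above negative control mean plus 3 SD in both duplicates, also active in the earlier TRPC4 screen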); details: HEK293 TRPC6, membrane potential fluorescence, at 10 µM; hits give high values
# [12] = molecular target: Short transient receptor potential channel 6 (Mus musculus) (UniProt Q61143); assay: TRPC6 potentiation by TRPC4 potentiator hits, confirmation, selectivity assay for TRPC4 potentiator project, HEK293 cells, membrane potential dye, duplicate (AID 434952;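 active = compound raising the membrane signal above positive-control mean plus 3 SD in both repeats, and a primary screen hit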); details: HEK293 TRPC6, membrane potential dye fluorescence, at 10 µM, maximal acetylcholine added after compound; hits give high values
# [13] = molecular target: Short transient receptor potential channel 4 (Mus musculus) (UniProt Q9QUQ5); assay: calcium flux activators in TRPC4/5HT1a cells, counter-screen for TRPC4 activator project, cell-based, second counter screen, HEK293 TRPC4/5HT1a, Fluo-4 (AID 434977;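 active = calcium signal rise above buffer-control mean plus 5 SD in both duplicates, and also a hit in the primary screen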); details: Fluo-4 calcium flux, at 10 µM; hits give high values
# [14] = calcium flux inhibitors in TRPC4/5HT1a cells, confirmation, counter-screen for TRPC4 inhibitor project, cell-based, second counter screen, HEK293 TRPC4/5HT1a, Fluo-4 (AID 434978;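 active = primary screen active whose calcium signal fell more than 3 SD beyond the full-serotonin control mean in both duplicate plates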;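 for outcome: serotonin given first at submaximal then at maximal dose after compound preincubation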); details: Fluo-4 calcium flux, at 10 µM, serotonin added to trigger calcium flux; hits give high values
# [15] = system: TRPC4 (mouse), co-expressed with 5HT1a in HEK293; assay: calcium flux potentiators in TRPC4/5HT1a cells, confirmation, counter-screen for TRPC4 potentiator project, cell-based, second counter screen, HEK293 TRPC4/5HT1a, Fluo-4 (AID 434979;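 active = signal rise over 3 SD above mean of control wells given weak agonist, in both repeats and first screen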); details: Fluo-4 calcium flux, at 10 µM, serotonin added at its EC20 dose; hits give high values
# [16] = calcium flux activation in mu-opioid HEK293 cells, confirmation, counter-screen for TRPC4 activator project, cell-based, HEK293 mu-opioid receptor line (AID 449723;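 active = hit in primary screen, with calcium signal over 5 SD above buffer well mean in both duplicates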;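 note: counter screen cells carry the mu-opioid receptor alone and lack TRPC4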); details: Fluo-4 calcium fluorescence, at 10 µM; hits give high values
# [17] = calcium flux enhancement in mu-opioid HEK293 cells, confirmation, counter-screen for TRPC4 allosteric potentiator project, cell-based, HEK293 mu-opioid receptor line (AID 449724;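 active = calcium signal rise more than 3 SD above the low-dose agonist control mean, in both duplicate plates and the primary screen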); details: Fluo-4 calcium flux, at 10 µM, compound added before EC20 DAMGO stimulus; hits give high values
# Short transient receptor potential channel 4 (Mus musculus), sequence (Q9QUQ5 whole entry, looked up): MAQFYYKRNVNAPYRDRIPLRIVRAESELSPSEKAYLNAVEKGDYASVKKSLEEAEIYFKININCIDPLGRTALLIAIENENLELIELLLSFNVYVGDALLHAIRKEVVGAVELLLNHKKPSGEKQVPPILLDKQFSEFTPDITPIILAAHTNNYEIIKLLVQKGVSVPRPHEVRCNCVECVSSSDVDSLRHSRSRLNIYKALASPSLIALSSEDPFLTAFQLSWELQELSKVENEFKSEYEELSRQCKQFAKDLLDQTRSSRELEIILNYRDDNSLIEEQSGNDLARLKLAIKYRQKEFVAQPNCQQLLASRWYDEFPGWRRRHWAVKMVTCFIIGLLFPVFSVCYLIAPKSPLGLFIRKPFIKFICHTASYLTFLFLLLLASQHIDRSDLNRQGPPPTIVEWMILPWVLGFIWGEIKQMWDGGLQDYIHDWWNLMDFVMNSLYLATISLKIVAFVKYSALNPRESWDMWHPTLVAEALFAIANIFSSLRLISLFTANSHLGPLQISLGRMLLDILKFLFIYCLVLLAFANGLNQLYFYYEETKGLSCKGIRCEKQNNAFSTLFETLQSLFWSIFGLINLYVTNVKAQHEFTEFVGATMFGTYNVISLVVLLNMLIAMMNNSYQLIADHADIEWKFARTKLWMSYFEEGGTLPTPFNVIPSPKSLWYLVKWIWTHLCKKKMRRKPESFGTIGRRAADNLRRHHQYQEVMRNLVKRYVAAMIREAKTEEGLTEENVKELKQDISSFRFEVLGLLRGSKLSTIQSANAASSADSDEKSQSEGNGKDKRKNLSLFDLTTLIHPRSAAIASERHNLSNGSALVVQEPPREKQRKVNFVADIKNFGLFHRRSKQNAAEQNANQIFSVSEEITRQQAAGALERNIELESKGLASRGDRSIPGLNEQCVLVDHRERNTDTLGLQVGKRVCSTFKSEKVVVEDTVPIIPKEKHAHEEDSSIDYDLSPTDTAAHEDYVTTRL
# Short transient receptor potential channel 6 (Mus musculus), sequence (Q61143 whole entry, looked up): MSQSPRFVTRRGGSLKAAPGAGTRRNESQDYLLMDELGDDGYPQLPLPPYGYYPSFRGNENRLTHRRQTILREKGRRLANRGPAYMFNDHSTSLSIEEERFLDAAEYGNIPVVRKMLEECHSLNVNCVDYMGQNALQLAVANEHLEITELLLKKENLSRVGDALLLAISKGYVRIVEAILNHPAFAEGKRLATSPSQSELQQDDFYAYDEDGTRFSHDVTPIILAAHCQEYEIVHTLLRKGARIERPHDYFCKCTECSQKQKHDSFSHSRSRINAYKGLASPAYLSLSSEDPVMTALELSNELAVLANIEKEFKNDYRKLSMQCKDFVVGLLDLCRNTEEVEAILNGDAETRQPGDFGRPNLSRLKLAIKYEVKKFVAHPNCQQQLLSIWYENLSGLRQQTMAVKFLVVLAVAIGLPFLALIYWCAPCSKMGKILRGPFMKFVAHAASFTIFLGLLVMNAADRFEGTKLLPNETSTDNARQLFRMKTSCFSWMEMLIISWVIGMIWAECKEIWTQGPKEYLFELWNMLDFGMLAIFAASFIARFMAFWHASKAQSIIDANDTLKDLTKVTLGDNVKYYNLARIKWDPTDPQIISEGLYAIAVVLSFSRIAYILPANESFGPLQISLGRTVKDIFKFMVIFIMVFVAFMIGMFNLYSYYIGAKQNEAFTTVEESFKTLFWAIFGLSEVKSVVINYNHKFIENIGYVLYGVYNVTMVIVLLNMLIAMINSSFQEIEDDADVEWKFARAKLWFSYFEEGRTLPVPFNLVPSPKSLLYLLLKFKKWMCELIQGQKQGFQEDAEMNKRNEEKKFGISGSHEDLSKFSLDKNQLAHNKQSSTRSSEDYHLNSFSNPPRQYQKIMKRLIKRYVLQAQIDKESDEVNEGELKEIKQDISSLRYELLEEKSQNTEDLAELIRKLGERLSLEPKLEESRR
smiles,measurement,setting,value
CC1CN(c2nc3c(c(=O)n(Cc4ccc(Cl)c(Cl)c4)c(=O)n3C)n2C)CC(C)O1 (stereo not drawn),outcome,[1],inactive
same,outcome,[2],inactive
same,outcome,[3],inactive
same,potentiation,[4],13% (active)
same,outcome,[5],inactive
same,outcome,[6],inactive
same,outcome,[7],inactive
same,outcome,[8],inactive
same,outcome,[9],inactive
same,outcome,[10],inactive
same,outcome,[11],inactive
same,outcome,[12],inactive
same,outcome,[13],inactive
same,outcome,[14],inactive
same,potentiation,[15],26.4% (active)
same,outcome,[16],inactive
same,outcome,[17],inactive
O=C(Nc1ncc(Br)s1)C(Cc1ccccc1)n1cccc1 (stereo not drawn),outcome,[1],inactive
same,outcome,[2],inactive
same,outcome,[3],inactive
same,potentiation,[4],26% (active)
same,outcome,[5],inactive
same,outcome,[6],inactive
same,outcome,[7],inactive
same,outcome,[8],inactive
same,outcome,[9],inactive
same,outcome,[10],inactive
same,outcome,[11],inactive
same,outcome,[12],inactive
same,outcome,[13],inactive
same,outcome,[14],inactive
same,potentiation,[15],7.42% (active)
same,outcome,[16],inactive
same,outcome,[17],inactive
Cc1oc2c(c1C(=O)c1ccccc1)C(=O)C(=O)c1ccccc1-2,outcome,[1],inactive
same,outcome,[2],inactive
same,outcome,[3],inactive
same,outcome,[4],inactive
same,inhibition,[5],68% (active)
same,outcome,[6],inactive
same,outcome,[7],inactive
same,outcome,[8],inactive
same,outcome,[9],inactive
same,outcome,[10],inactive
same,outcome,[11],inactive
same,outcome,[12],inactive
same,outcome,[13],inactive
same,inhibition,[14],30.8% (active)
same,outcome,[15],inactive
same,outcome,[16],inactive
same,outcome,[17],inactive
CCC(=O)Nc1cc(ON=C(C)C)cc([N+](=O)[O-])c1,outcome,[1],inactive
same,outcome,[2],inactive
same,outcome,[3],inactive
same,outcome,[4],inactive
same,outcome,[5],inactive
same,outcome,[6],inactive
same,outcome,[7],inactive
same,outcome,[8],inactive
same,outcome,[9],inactive
same,outcome,[10],inactive
same,outcome,[11],inactive
same,outcome,[12],inactive
same,outcome,[13],inactive
same,outcome,[14],inactive
same,outcome,[15],inactive
same,outcome,[16],inactive
same,outcome,[17],inactive
Cc1ccccc1-n1c(=O)c2c(n3cnnc13)-c1ccccc1CC21CCCCC1,outcome,[1],inactive
same,outcome,[2],inactive
same,outcome,[3],inactive
same,outcome,[4],inactive
same,outcome,[5],inactive
same,outcome,[6],inactive
same,outcome,[7],inactive
same,outcome,[8],inactive
same,outcome,[9],inactive
same,outcome,[10],inactive
same,outcome,[11],inactive
same,outcome,[12],inactive
same,outcome,[13],inactive
same,outcome,[14],inactive
same,potentiation,[15],10.5% (active)
same,outcome,[16],inactive
same,outcome,[17],inactive
CC1=CC(=O)C(C(C)C)=C/C1=N/OS(=O)(=O)c1ccccc1,outcome,[1],inactive
same,outcome,[2],inactive
same,outcome,[3],inactive
same,potentiation,[4],23% (active)
same,outcome,[5],inactive
same,outcome,[6],inactive
same,outcome,[7],inactive
same,outcome,[8],inactive
same,outcome,[9],inactive
same,outcome,[10],inactive
same,outcome,[11],inactive
same,outcome,[12],inactive
same,outcome,[13],inactive
same,outcome,[14],inactive
same,potentiation,[15],64.1% (active)
same,outcome,[16],inactive
same,outcome,[17],inactive
Cc1cc(C)nc(NNS(=O)(=O)c2ccc(F)c(Cl)c2)n1,outcome,[1],inactive
same,outcome,[2],inactive
same,outcome,[3],inactive
same,outcome,[4],inactive
same,outcome,[5],inactive
same,outcome,[6],inactive
same,outcome,[7],inactive
same,outcome,[8],inactive
same,outcome,[9],inactive
same,outcome,[10],inactive
same,outcome,[11],inactive
same,outcome,[12],inactive
same,outcome,[13],inactive
same,outcome,[14],inactive
same,potentiation,[15],6.83% (active)
same,outcome,[16],inactive
same,outcome,[17],inactive
O=c1c2ccccc2oc2nc(C3CCCCC3)n(Cc3ccco3)c(=O)c12,outcome,[1],inactive
same,outcome,[2],inactive
same,potentiation,[3],10% (active)
same,potentiation,[4],11% (active)
same,outcome,[5],inactive
same,outcome,[6],inactive
same,outcome,[7],inactive
same,outcome,[8],inactive
same,outcome,[9],inactive
same,outcome,[10],inactive
same,outcome,[11],inactive
same,outcome,[12],inactive
same,outcome,[13],inactive
same,outcome,[14],inactive
same,potentiation,[15],30.7% (active)
same,outcome,[16],inactive
same,outcome,[17],inactive
O=[N+]([O-])c1ccccc1CN1CCN(S(=O)(=O)c2ccccc2)CC1,outcome,[1],inactive
same,outcome,[2],inactive
same,outcome,[3],inactive
same,potentiation,[4],11% (active)
same,outcome,[5],inactive
same,outcome,[6],inactive
same,outcome,[7],inactive
same,outcome,[8],inactive
same,outcome,[9],inactive
same,outcome,[10],inactive
same,outcome,[11],inactive
same,outcome,[12],inactive
same,outcome,[13],inactive
same,outcome,[14],inactive
same,outcome,[15],inactive
same,outcome,[16],inactive
same,outcome,[17],inactive
Cc1c(C(=O)NCCc2ccccc2)oc2ccccc12,outcome,[1],inactive
same,outcome,[2],inactive
same,outcome,[3],inactive
same,potentiation,[4],61% (active)
same,outcome,[5],inactive
same,outcome,[6],inactive
same,outcome,[7],inactive
same,outcome,[8],inactive
same,outcome,[9],inactive
same,outcome,[10],inactive
same,outcome,[11],inactive
same,outcome,[12],inactive
same,outcome,[13],inactive
same,outcome,[14],inactive
same,potentiation,[15],45.7% (active)
same,outcome,[16],inactive
same,outcome,[17],inactive
COc1ccc(CN(C2CCCCC2C)S(=O)(=O)c2ccc(S(=O)(=O)N(C)C)cc2)cc1OC (stereo not drawn),outcome,[1],inactive
same,outcome,[2],inactive
same,outcome,[3],inactive
same,potentiation,[4],12% (active)
same,outcome,[5],inactive
same,outcome,[6],inactive
same,outcome,[7],inactive
same,outcome,[8],inactive
same,outcome,[9],inactive
same,outcome,[10],inactive
same,outcome,[11],inactive
same,outcome,[12],inactive
same,outcome,[13],inactive
same,outcome,[14],inactive
same,potentiation,[15],5.84% (active)
same,outcome,[16],inactive
same,outcome,[17],inactive
O=C1CCCC(=O)N1c1ccc(N2CCN(c3ccc([N+](=O)[O-])cc3)CC2)c([N+](=O)[O-])c1,outcome,[1],inactive
same,outcome,[2],inactive
same,outcome,[3],inactive
same,potentiation,[4],11% (active)
same,outcome,[5],inactive
same,outcome,[6],inactive
same,outcome,[7],inactive
same,outcome,[8],inactive
same,outcome,[9],inactive
same,outcome,[10],inactive
same,outcome,[11],inactive
same,outcome,[12],inactive
same,outcome,[13],inactive
same,outcome,[14],inactive
same,potentiation,[15],14.9% (active)
same,outcome,[16],inactive
same,outcome,[17],inactive
Cn1ncc(C#N)c1/N=C/N(Cc1ccccc1)Cc1ccccc1,outcome,[1],inactive
same,outcome,[2],inactive
same,outcome,[3],inactive
same,outcome,[4],inactive
same,outcome,[5],inactive
same,outcome,[6],inactive
same,outcome,[7],inactive
same,outcome,[8],inactive
same,outcome,[9],inactive
same,outcome,[10],inactive
same,outcome,[11],inactive
same,outcome,[12],inactive
same,outcome,[13],inactive
same,outcome,[14],inactive
same,outcome,[15],inactive
same,outcome,[16],inactive
same,outcome,[17],inactive
CCN1CCN(c2ccc(S(=O)(=O)N3CCCCC3)cc2NC(=O)c2cccc(C(F)(F)F)c2)CC1,outcome,[1],inactive
same,outcome,[2],inactive
same,outcome,[3],inactive
same,potentiation,[4],21% (active)
same,outcome,[5],inactive
same,outcome,[6],inactive
same,outcome,[7],inactive
same,outcome,[8],inactive
same,outcome,[9],inactive
same,outcome,[10],inactive
same,outcome,[11],inactive
same,outcome,[12],inactive
same,outcome,[13],inactive
same,outcome,[14],inactive
same,potentiation,[15],21.1% (active)
same,outcome,[16],inactive
same,outcome,[17],inactive
